High-throughput results as filed in PubChem.
Shown are actives, neighbours in structure and some others; about 3.8% of the full set was active somewhere.
NTR1 agonist: activates human neurotensin receptor 1. AID 493036. activation, % at 20 µM. NTR1-U2OS beta-arrestin-GFP spot imaging, agonist mode. P30989. 330,000 tested, 0.17% active;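 active means activation at or above 40% of the spot to cytoplasm intensity ratio, with at least 20 cells analyzed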;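 further: 0% = DMSO without peptide and 100% = 100 nM NTR1 peptide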
Target sequence (P30989 whole entry, looked up): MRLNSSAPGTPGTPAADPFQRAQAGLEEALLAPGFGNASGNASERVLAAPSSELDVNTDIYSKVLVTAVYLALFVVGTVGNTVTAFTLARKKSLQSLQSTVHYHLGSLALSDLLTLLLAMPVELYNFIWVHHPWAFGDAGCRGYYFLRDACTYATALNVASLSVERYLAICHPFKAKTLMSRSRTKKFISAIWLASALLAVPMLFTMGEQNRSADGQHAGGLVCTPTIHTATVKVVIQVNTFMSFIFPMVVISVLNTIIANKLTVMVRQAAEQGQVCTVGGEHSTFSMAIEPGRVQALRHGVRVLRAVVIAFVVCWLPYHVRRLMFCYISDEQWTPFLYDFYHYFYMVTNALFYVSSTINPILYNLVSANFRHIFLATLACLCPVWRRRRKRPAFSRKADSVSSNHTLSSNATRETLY
697 NFkB inh: lowers PMA/ionomycin-induced NF-kB signal in 697 B cells. 697 B-cell NF-kB luciferase reporter, 16 h. inhibition, % at 4 µM. 330,000 tested, 0.33% active. AID 435022; in the data active means inhibition above about 35%
Jurkat NFkB inh: inhibitors of the PMA/ionomycin-induced NF-kB reporter in Jurkat cells; PMA/ionomycin-induced NF-kB luciferase reporter, luminescence; inhibition, % at 4 µM; 330,000 tested, 0.53% active; AID 435003; in the data active means inhibition above about 50%
Beta cell apopt: blocks beta cell apoptosis; INS-1E cytokine-induced death, ATP luminescence, 48 h; percent of positive-control rescue, neutral wells zero; protection from apoptosis, % (concentration not given with the values); 300,000 tested, 0.8% active; AID 435005;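 active means Every replicate reaches about 75%, or at least half do and their mean reaches it too, limit read from the data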;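 further: 0% = cytokine-treated negative control wells and 100% = positive control rescue; higher means more ATP so stronger rescue from cytokine killing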
Mdm2-MdmX inh: inhibitors of human Mdm2/MdmX interaction; SaOS-2 split-luciferase Mdm2/MdmX complementation, luminescence; O15151+Q00987; inhibition, % at 8 µM; 330,000 tested, 3% active;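 active means inhibition of at least 50% at 8 µM in the primary screen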
A1 inh: inhibitors of the anti-apoptotic protein A1, read as caspase activation. 330,000 tested, 0.066% active. MEF A1-2A-BIM cells, Caspase-Glo 3/7 luminescence, 3 h; percent of clofoctol response, vehicle zero. caspase activation, % (concentration not given with the values). AID 2462;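 active means over half of replicate activation scores above 10%, or exactly half above 10 with the replicate mean above 10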
Mdm2-MdmX conf: human Mdm2/MdmX binding inhibition, confirmed. shares compounds with Mdm2-MdmX inh. luminescent assay. inhibition, % at 8 µM. 10,000 tested, 55% active. AID 489028; in the data active means inhibition above about 40%
FLuc counter: counter-screen for Mdm2/MdmX inhibitors: full-length luciferase. inhibition, % at 8 µM. SaOS-2 full-length luciferase counterscreen, luminescence. 6,200 tested, 77% active. shares compounds with Mdm2-MdmX inh;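 active means mean inhibition at 8 µM reaching about 37%, which flags the compound as non-specific, limit read from the data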;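 further: p53-null SaOS-2 cells with luciferase driven by a doxycycline-inducible promoter; compound on cells about two nights before reading with doxycycline added after day one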
* hit, by the source's call; ? = inconclusive; · = not tested or not shown.

SMILES	NTR1 agonist	697 NFkB inh	Jurkat NFkB inh	Beta cell apopt	Mdm2-MdmX inh	A1 inh	Mdm2-MdmX conf	FLuc counter
CC(C)(C)OC(=O)NCCCC[C@H](NC(=O)c1[nH]cnc1C(=O)Nc1ccc(CNC(=O)OC(C)(C)C)cc1)C(=O)OC(C)(C)C	5	21	39	27	87*	2	47*	75*
CCCOc1ccc2c(c1)C(=NN=C(N)N)c1cc(OCCC)ccc1-2	80*	-20	14	8	96*	0	34	·
COc1ccc(/C=N/NC(N)=S)cc1OC(=O)c1cccc2ccccc12	12	-8	11	17	61*	0	29	·
C[C@@H]1CN([C@H](C)CO)C(=O)c2cc(NC(=O)Nc3ccc(C(F)(F)F)cc3)ccc2O[C@H]1CN(C)S(=O)(=O)c1cccs1	7	-1	-7	?	81*	0	51*	44*
CN(C)CCn1c(=O)n(C2CCCCC2)c(=O)c2c3c(sc21)CCCCC3	11	21	6	-6	59*	1	45*	65*
O=C(NCCCO)C(=O)Nc1cc2c3c(c1)CCN3C(=O)CC2	0	-7	1	1	22	1	·	·
CC(C)CCNC(=O)C(c1ccncc1)N(Cc1cccs1)C(=O)Cn1nnc(-c2ccc(F)cc2)n1 (centres undefined)	-4	-47	5	33	68*	1	60*	26
CN(Cc1ccccc1)C(=O)COC(=O)c1ccc[nH]c1=O	0	7	7	-3	20	0	·	·
Cc1c(Cl)ccc2c(C(=O)NCCN3CCCCC3)cc(-c3ccccn3)nc12	21	-7	-1	11	50	0	34	61*
COc1ccc(-n2c(SCC(=O)Nc3ccccc3)nnc2-c2ccc(NS(=O)(=O)c3ccc(C)cc3)cc2)cc1	-3	-1	0	13	91*	-1	28	·
Cc1cc(NC(=O)CCCN2C(=O)/C(=C/c3cccs3)SC2=S)no1	2	-5	-5	4	49	1	·	·
CCN1/C(=C/C=C/C=C/C=C/c2sc3ccccc3[n+]2CC)Sc2ccccc21	2	4	7	23	23	0	·	·
CCOC(=O)C1=CC[C@@H](c2cc(OC)c(OC)c(OC)c2)N(S(=O)(=O)c2ccc(C)cc2)[C@H]1C(=O)OCC	1	1	7	-6	11	0	·	·
CCn1ncc(CN2CCC(C(=O)Nc3cccc(-c4cccc(F)c4)c3)CC2)c1C	0	7	-5	·	33	·	·	·
COc1cccc2c1SCc1ccccc1C2CC(N)=O (centres undefined)	0	-39	-26	·	-10	0	·	·
O=C(Nc1ccccc1)c1nc[nH]c1C(=O)NCCCCNC(=O)c1[nH]cnc1C(=O)Nc1ccccc1	7	10	1	0	77*	-1	45*	90*
O=C(COC(=O)C12CC3CC(CC(O)(C3)C1)C2)Nc1ccc(Cl)c(S(=O)(=O)N2CCOCC2)c1	0	9	9	1	-20	1	·	·
Cc1ccc2c(c1)c(N=O)c(O)n2Cc1ccc(Cl)cc1	10	9	21	43	60*	0	36	·
COc1ccc2c(c1)c1ccc3c(c1n2C)C(=O)C=CC3=O	25	-35	14	·	93*	·	74*	58*
COc1ccc(O)c(/C=N/NC(=O)c2cccc(N3CCCC3=O)c2)c1	0	-14	14	94*	55*	-1	57*	56*
COc1ccc(Cl)cc1NC(=O)COC(=O)c1ccc(C)o1	0	22	-9	-15	16	0	·	·
O=C(COc1ccccc1)Nc1nc(-c2cccs2)cs1	7	-27	10	-6	-7	0	·	·
